From paper PMC8384837, “Expanding the binding specificity for RNA recognition by a PUF domain”
Substitutions are numbered along the chain they refer to.

Legend:
Assay in all cases: yeast three-hybrid, YBZ-1, SC-Leu-His + 0.5 mM 3-AT, 4 days
Conditions in all cases: tags: N-Gal4 AD-HA kept; label: inside an RPR1-promoter hybrid RNA with tandem MS2 sites; ssRNA
[1] = target: PUM1 PUF domain R4-THP (Homo sapiens, UniProt Q14671 828-1176, N971T;Q975P)
Outline: (§1)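 A centromeric plasmid in strain YBZ-1 co-expressed Pumilio-1 PUF domain libraries, randomized at the three base-contacting residues of each repeat, with matching RNA elements; the strain carries a LexA–MS2 coat fusion and a HIS3 reporter. After four days on SC-Leu (input) or SC-Leu-His + 0.5 mM 3-AT (selection), the repeat regions were PCR-amplified and Illumina-sequenced. The interaction score is the log change in variant frequency from input to selection, using log2 and a pseudocount of 1 where absent.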

[2] = target: T1, PUM1 PUF domain R6-CFY (Homo sapiens, UniProt Q14671 828-1176, N1043C;Y1044F;Q1047Y)
T1 sequence: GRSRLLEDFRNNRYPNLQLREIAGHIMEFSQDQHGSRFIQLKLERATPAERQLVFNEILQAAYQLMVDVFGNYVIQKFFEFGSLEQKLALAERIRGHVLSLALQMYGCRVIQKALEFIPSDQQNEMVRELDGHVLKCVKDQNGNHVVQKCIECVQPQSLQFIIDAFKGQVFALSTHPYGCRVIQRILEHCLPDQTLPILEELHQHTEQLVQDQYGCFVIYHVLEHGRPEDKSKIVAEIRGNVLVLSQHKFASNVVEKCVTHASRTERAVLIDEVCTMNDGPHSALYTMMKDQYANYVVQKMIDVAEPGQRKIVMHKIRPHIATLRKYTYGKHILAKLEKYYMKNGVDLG
Outline: as §1

[3] = target: T2, PUM1 PUF domain R6-AYQ (Homo sapiens, UniProt Q14671 828-1176, N1043A)
T2 sequence: T1 sequence with C216A, F217Y, Y220Q
Outline: as §1

[4] = target: PUM1 PUF domain R5-DFA (Homo sapiens, UniProt Q14671 828-1176, C1007D;R1008F;Q1011A)
Outline: as §1

[5] = target: PUM1 PUF domain R7-RTL (Homo sapiens, UniProt Q14671 828-1176, S1079R;N1080T;E1083L)
Outline: as §1

[6] = target: PUM1 PUF domain R7-RRA (Homo sapiens, UniProt Q14671 828-1176, S1079R;N1080R;E1083A)
Outline: as §1

[7] = target: PUM1 PUF domain R1-CWR (Homo sapiens, UniProt Q14671 828-1176, S863C;R864W;Q867R)
Outline: as §1

[8] = target: PUM1 PUF domain R3-RRR (Homo sapiens, UniProt Q14671 828-1176, C935R;Q939R)
Outline: as §1

[9] = target: PUM1 PUF domain R8-HYP (Homo sapiens, UniProt Q14671 828-1176, N1122H;Q1126P)
Outline: as §1

Sequence of PUM1 PUF domain R8-HYP (Q14671 828-1176 N1122H/Q1126P): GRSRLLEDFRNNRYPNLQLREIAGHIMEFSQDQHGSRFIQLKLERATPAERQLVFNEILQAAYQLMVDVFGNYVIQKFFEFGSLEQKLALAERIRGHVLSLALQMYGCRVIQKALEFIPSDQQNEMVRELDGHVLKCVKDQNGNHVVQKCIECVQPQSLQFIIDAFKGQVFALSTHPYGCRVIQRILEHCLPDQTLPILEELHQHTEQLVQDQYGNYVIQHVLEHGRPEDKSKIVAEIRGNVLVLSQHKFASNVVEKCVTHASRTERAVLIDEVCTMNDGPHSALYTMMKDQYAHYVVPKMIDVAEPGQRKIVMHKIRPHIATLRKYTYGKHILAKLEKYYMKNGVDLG
Sequence of PUM1 PUF domain R3-RRR (Q14671 828-1176 C935R/Q939R): as the sequence (Q14671 828-1176 N1122H/Q1126P) above, with C108R, Q112R, H295N, P299Q counted along it

Sequence: GGCUAGAACUAGUGGAUCCCCCGGCGCCCGGCGGCUCGAGCCCGGGUAAGUGUAUAUAGUCUGCAUGCCGCCGGGCGCCAUGCCUGCAGGUCGACUCUAGAAAACAUG
- binding signal [1]: 2.79 log2 enrichment (interaction score)

Sequence: GGCUAGAACUAGUGGAUCCCCCGGCGCCCGGCGGCUCGAGCCCGGGUAAGUGAAAAUAGUCUGCAUGCCGCCGGGCGCCAUGCCUGCAGGUCGACUCUAGAAAACAUG
- binding signal [2]: 1.54 log2 enrichment (interaction score)
- binding signal [3]: 4.26 log2 enrichment (interaction score)

Sequence: GGCUAGAACUAGUGGAUCCCCCGGCGCCCGGCGGCUCGAGCCCGGGUAAGUGUAAAUAGUCUGCAUGCCGCCGGGCGCCAUGCCUGCAGGUCGACUCUAGAAAACAUG
- binding signal [2]: 2.39 log2 enrichment (interaction score)
- binding signal [4]: 4.36 log2 enrichment (interaction score)

Sequence: GGCUAGAACUAGUGGAUCCCCCGGCGCCCGGCGGCUCGAGCCCGGGUAAGUUUAAAUAGUCUGCAUGCCGCCGGGCGCCAUGCCUGCAGGUCGACUCUAGAAAACAUG
- binding signal [5]: 3.26 log2 enrichment (interaction score)
- binding signal [6]: 3.23 log2 enrichment (interaction score)

Sequence: GGCUAGAACUAGUGGAUCCCCCGGCGCCCGGCGGCUCGAGCCCGGGUAAGUGUAAAUGGUCUGCAUGCCGCCGGGCGCCAUGCCUGCAGGUCGACUCUAGAAAACAUG
- binding signal [7]: 1.23 log2 enrichment (interaction score)

Sequence: GGCUAGAACUAGUGGAUCCCCCGGCGCCCGGCGGCUCGAGCCCGGGUAAGUGUAAAUCGUCUGCAUGCCGCCGGGCGCCAUGCCUGCAGGUCGACUCUAGAAAACAUG
- binding signal [7]: 6.18 log2 enrichment (interaction score)

Sequence: GGCUAGAACUAGUGGAUCCCCCGGCGCCCGGCGGCUCGAGCCCGGGUAAGUCUAAAUAGUCUGCAUGCCGCCGGGCGCCAUGCCUGCAGGUCGACUCUAGAAAACAUG
- binding signal [6]: 5.23 log2 enrichment (interaction score)

Sequence: GGCUAGAACUAGUGGAUCCCCCGGCGCCCGGCGGCUCGAGCCCGGGUAAGUGUAAUUAGUCUGCAUGCCGCCGGGCGCCAUGCCUGCAGGUCGACUCUAGAAAACAUG
- binding signal [8]: 3.73 log2 enrichment (interaction score)

Sequence: GGCUAGAACUAGUGGAUCCCCCGGCGCCCGGCGGCUCGAGCCCGGGUAAGGGUAAAUAGUCUGCAUGCCGCCGGGCGCCAUGCCUGCAGGUCGACUCUAGAAAACAUG
- binding signal [9]: 2.77 log2 enrichment (interaction score)

Sequence: GGCUAGAACUAGUGGAUCCCCCGGCGCCCGGCGGCUCGAGCCCGGGUAAGCGUAAAUAGUCUGCAUGCCGCCGGGCGCCAUGCCUGCAGGUCGACUCUAGAAAACAUG
- binding signal [9]: 5.46 log2 enrichment (interaction score)
